From PubChem
PfGluPho inh = PfG6PD (Plasmodium falciparum) enzyme inhibition; 350,000 tested, 0.78% active; inhibition, % at 20 µM; PfGluPho enzyme, NADPH resazurin-diaphorase fluorescence;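 active = inhibition reaching at least a set limit at 20 µM in the primary screen, cut at about 59% in these data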;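 note: 0% = DMSO wells with substrate and 100% = DMSO wells lacking glucose-6-phosphate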
PfM18AAP inh-1 = blocks P. falciparum M18 aspartyl aminopeptidase | recombinant PfM18AAP, H-Glu-NHMec fluorogenic cleavage | inhibition, % at 7.35 µM | 290,000 tested, 1.2% active | AID 1822;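 active = inhibition above the campaign mean inhibition over all tested compounds plus 3 SD, cut at about 28% in these data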;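 note: 0% = plate median of test compound wells and 100% = 2 mM ZnCl2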
PHOSPHO1 inh = PHOSPHO1 (human) inhibition. Q8TCT1. recombinant PHOSPHO1, absorbance phosphatase assay. inhibition, % at 13.3 µM. 290,000 tested, 1.1% active. AID 1565; in the data active = inhibition above about 60%
Target sequence (Q8TCT1 whole entry, looked up): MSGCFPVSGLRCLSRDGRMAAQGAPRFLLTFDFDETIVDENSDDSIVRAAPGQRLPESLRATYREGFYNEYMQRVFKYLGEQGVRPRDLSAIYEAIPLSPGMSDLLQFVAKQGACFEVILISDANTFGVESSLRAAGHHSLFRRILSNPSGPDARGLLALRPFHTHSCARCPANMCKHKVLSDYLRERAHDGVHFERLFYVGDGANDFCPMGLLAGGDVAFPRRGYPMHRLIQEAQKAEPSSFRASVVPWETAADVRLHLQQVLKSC
ALR inh = human ALR oxidase inhibition via reduced H2O2; P55789; purified ALR, DTT oxidation, H2O2 HRP-luminol luminescence; inhibition, % (test concentration not listed); 290,000 tested, 3.8% active; AID 485317;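 active = mean replicate inhibition above about 79%, with every replicate also reaching it, limit read from the data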
Target sequence (P55789 whole entry, looked up): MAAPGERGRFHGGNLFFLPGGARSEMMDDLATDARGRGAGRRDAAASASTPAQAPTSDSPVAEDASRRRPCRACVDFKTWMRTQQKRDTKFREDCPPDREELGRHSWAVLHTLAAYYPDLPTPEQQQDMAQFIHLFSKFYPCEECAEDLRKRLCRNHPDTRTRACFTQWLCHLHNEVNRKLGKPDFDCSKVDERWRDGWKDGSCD
Cardio protect = myocardial damage modulation in H9c2 cells | H9c2 cardiomyocytes, H2O2 injury protection, ATPLite, 2 h | protection from H2O2 cell death, % at 20 µM | 360,000 tested, 0.63% active;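 active = compounds giving at least 50% protection of heart cells from peroxide-induced death in the single-dose screen, raw or plate-pattern-corrected value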;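 note: 0% = DMSO wells with peroxide and 100% = DMSO wells without peroxide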
PfM18AAP inh-2 = confirmation of Plasmodium falciparum M18 aspartyl aminopeptidase inhibitors | shares compounds with PfM18AAP inh-1 | recombinant PfM18AAP, H-Glu-NHMec fluorogenic cleavage | inhibition, % at 7.35 µM | 2,400 tested, 28% active;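 active = mean inhibition over replicate wells above the hit cutoff set for the earlier primary screen, cut at about 29% in these data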;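 note: 0% = median of test compound wells and 100% = 2 mM ZnCl2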
CTSL1 confirm = counter-screen for PFM18AAP inhibitors: confirmation of human cathepsin L inhibitors | shares compounds with PfM18AAP inh-1 | purified cathepsin L1, Z-Leu-Arg-MCA fluorescence | inhibition, % at 5.96 µM | 2,400 tested, under 10 active | AID 2178;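 active = average inhibition across replicates above the hit cutoff set in the earlier primary screen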;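 note: 0% = median of test compound wells and 100% = Z-Phe-Ala-diazomethylketone 1 µM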
* hit, by the source's call; nt = not tested or not shown. In the library only some 5.6% were active in any assay of this set; here they are far more common.

SMILES | PfGluPho inh | PfM18AAP inh-1 | PHOSPHO1 inh | ALR inh | Cardio protect | PfM18AAP inh-2 | CTSL1 confirm
CCOc1ccc(CCNS(=O)(=O)c2c(C)nc3sccn3c2=O)cc1OCC | nt | nt | nt | nt | 2 | nt | nt
CCOc1ccc(S(=O)(=O)N2CCC(C(=O)OC(C)C(=O)N3CCOCC3)CC2)cc1 (stereo not given) | 2 | nt | nt | -9 | 4 | nt | nt
O=C(Cn1cncn1)N/N=C/c1cc([N+](=O)[O-])ccc1O | 33 | 5 | -1 | 5 | 10 | nt | nt
Cc1ccc(NCc2nnc(SCC(=O)N3CCCCC3)n2CC2CCCO2)c(C)c1 (stereo not given) | -1 | 7 | nt | 92* | 3 | nt | nt
Oc1ccc(/C=C/c2cc(O)cc(O)c2)cc1 | 41 | 59* | 18 | 79* | -37 | 59* | 0
Cc1c(S(=O)(=O)NC2CCCCCC2)c(=O)n(C)c(=O)n1C | 7 | nt | nt | -1 | 0 | nt | nt
COC(=O)c1cc([N+](=O)[O-])c(C)c(C)n1 | 10 | nt | nt | nt | 3 | nt | nt
COc1ccc(OC)c(NC(=O)Nc2nc(C(C)N)cs2)c1 (stereo not given) | nt | nt | nt | nt | 17 | nt | nt
Cc1ccc(/C(O)=C/c2nc3cc(C)ccc3oc2=O)cc1 | -5 | 39* | 6 | 8 | -1 | -36 | -10
CCNC(=S)NNC(=O)c1ccc(OC)cc1 | -10 | 33* | 37 | 23 | 6 | 10 | 0
Nc1ccc(-n2cc(-c3ccccc3)[nH]c2=S)cc1 | 43 | 44* | 37 | 91* | -10 | 11 | -1
CC(=O)Nc1c2c(nn1-c1ccc(C)cc1C)CSC2 | -7 | 4 | -2 | -4 | 8 | nt | nt
Cc1cccnc1Nc1nc(-c2ccc(O)c(O)c2)cs1 | 40 | 79* | 30 | 99* | 65* | 55* | 4
COc1ccc2c(c1O)-c1ccccc1CCN(C)C2 | -6 | 3 | 52 | 50 | 2 | nt | nt
O=C(N/N=C/c1ccc(-c2ccc([N+](=O)[O-])cc2)o1)[C@H]1C[C@@H]1c1ccccc1 | 19 | 32* | 25 | nt | -2 | -37 | 3
O=C(c1n[nH]c(=O)c2ccccc12)N1CCN(Cc2ccc3c(c2)OCO3)CC1 | -7 | -3 | 25 | 0 | 8 | nt | nt
NC(=O)NNc1cccc(Cl)n1 | 13 | 47* | -8 | nt | 1 | 8 | 1
COc1ccc([C@H]2CN(CCc3ccccc3)C(=O)[C@@H]2CC(=O)Nc2ccccc2)cc1 | -9 | nt | nt | nt | -5 | nt | nt
CCc1nc2ccc(C(=O)NCc3ccc4c(c3)OCO4)cn2c1N(C)CCC(C)C | nt | nt | nt | nt | -3 | nt | nt
COc1cccc(/C=N/N2C(=O)CSC2=S)c1O | 46 | 32* | -7 | 98* | 8 | 26 | 0
COc1cccc2c(N/N=C/c3ccc(O)c(O)c3)cc(C)nc12 | -5 | 56* | -60 | 99* | 20 | 32* | -1
COc1c(OC2OC(C(=O)O)C(O)C(O)C2O)cc(O)c2c(=O)cc(-c3ccccc3)oc12 (stereo not given) | -12 | 17 | 13 | 30 | 2 | nt | nt
CCCN1CCN(CCCNC(=O)c2ccc3c(Cl)c4c(nc3c2)CCCC4)CC1 | 14 | -1 | 29 | 44 | -6 | nt | nt
COc1cccc(-n2cc(-c3ccc(F)cc3)[nH]c2=S)c1 | 52 | 41* | -2 | 51 | -11 | 26 | 0
CCCNc1c(N)c(=O)oc2ccccc12 | -4 | 49* | 9 | 34 | 2 | -3 | -6
C=CCNC(=S)NNc1nc2sc3c(c2c(=O)[nH]1)CC(C)(C)OC3 | 12 | 34* | -11 | 49 | 4 | 17 | 1
Cc1ccc2occ(CN3CCN(c4ccccc4)CC3)c(=O)c2c1 | -4 | 5 | 6 | 73 | -6 | nt | nt
Cc1ccc(OCCC(=O)Nc2cc(S(=O)(=O)N3CCOCC3)ccc2N2CCCC2)cc1 | -1 | nt | nt | nt | -1 | nt | nt
Cc1ccn2cc(CSc3ccccc3N)nc2c1 | -2 | -7 | 24 | 29 | -1 | nt | nt
S=C1NC(c2ccccc2)N2C(=S)NC(c3ccccc3)N12 (stereo not given) | 20 | 38* | 1 | 98* | -4 | -42 | -1
